SMN2 splice up = SMN2 splice variant enhancement | Potency, µM (doses to about 46.1 µM), for the others: at the highest dose activity change, positive = activation, actives largely listed as activators | actives 2.8% (n = 210,000) | AID 1458 | HEK293 SMN2-luciferase splicing reporter, luminescence, 30-36 h; also: % of control where 0% means no effect; nearly all actives have a fitted effect of over 55% in size
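HEK293 cells carry an SMN2 minigene-luciferase reporter in which exon 7 inclusion puts luciferase in frame. Cells were seeded at 2000 cells/well, attached for 10-12 hours, then exposed to compounds for 30-36 hours at 37C before ONE-Glo luminescence.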
Rab9 promoter act = activators of Rab9 promoter; Huh7 Rab9 promoter-luciferase reporter, luminescence, 24 h; Potency, µM (highest dose often 9.22 µM), inactives show at the highest dose activation, negative = inhibition, hits mostly activators; AID 485297; actives 2.8% (n = 320,000); also: % of control where 0% means no effect; nearly all actives have a fitted effect of over 60% in size
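Measured in stably transfected Huh7 cells bearing a Rab9 promoter–luciferase construct: 24 h compound treatment at 37 °C, followed by luminescence detection.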
FLuc modulator = counter-screen for miR-21 project: firefly luciferase inhibitors or activators; P08659; purified FLuc, Km substrates, luminescence inhibition; Potency, µM (titrated, usually from 57.5 µM), without a hit: at the top dose activity change, negative = inhibition, hits mostly inhibitors; actives 6.9% (n = 360,000);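 also: plate controls were vehicle for no effect and reference inhibitor for full effect; nearly all actives have a fitted effect of over 55% in size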
Target sequence (P08659 whole entry, looked up): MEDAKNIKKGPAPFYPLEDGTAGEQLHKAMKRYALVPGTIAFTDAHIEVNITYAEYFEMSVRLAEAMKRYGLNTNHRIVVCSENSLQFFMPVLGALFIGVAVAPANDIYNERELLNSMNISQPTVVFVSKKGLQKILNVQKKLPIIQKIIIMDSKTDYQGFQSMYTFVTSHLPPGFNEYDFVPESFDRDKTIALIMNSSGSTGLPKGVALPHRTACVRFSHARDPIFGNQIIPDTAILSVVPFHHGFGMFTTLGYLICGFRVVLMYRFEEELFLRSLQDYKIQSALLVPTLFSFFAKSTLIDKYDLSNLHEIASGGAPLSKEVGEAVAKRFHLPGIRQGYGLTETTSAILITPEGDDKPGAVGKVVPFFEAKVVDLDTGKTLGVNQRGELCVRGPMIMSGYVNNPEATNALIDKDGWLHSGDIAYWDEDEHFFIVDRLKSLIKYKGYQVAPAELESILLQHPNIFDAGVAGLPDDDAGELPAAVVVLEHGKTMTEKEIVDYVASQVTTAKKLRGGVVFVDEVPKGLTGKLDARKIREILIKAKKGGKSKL
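Purified P. pyralis luciferase, 10 nM final, with Km-level 10 uM D-luciferin and 10 uM ATP in 50 mM Tris acetate pH 7.5, 10 mM Mg acetate, 0.01% Tween-20, 0.05% BSA; 6-point qHTS titration about 60 µM downward; luminescence read.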
ELG1 genotoxic = genotoxicity induction in ELG1-luciferase HEK293T cells. AID 504466. actives 1.3% (n = 330,000). HEK293T ELG1-luciferase reporter, luminescence, 16 h. Potency, µM (series often up to 46 µM), for the others: at the highest dose activity change, positive = activation, actives largely listed as activators; also: % of control where 0% means no effect; nearly all actives have a fitted effect of over 60% in size
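DMSO vehicle served as control against compound-treated ELG1-luciferase HEK293T cells; exposure lasted 16 hr at 37 °C and 5% CO2, followed by ONE-Glo luminescence detection after 30 min.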
Luc counter = blocks Kinase-Glo luciferase, a counter-screen artifact | actives 0.28% (n = 200,000) | Potency, µM (series often up to 38.3 µM), for inactives: at the top dose activity change, negative = inhibition, most hits filed as inhibitors | Q27757 | Kinase-Glo luciferase, ATP luminescence, 8 min | AID 1379; also: % is scaled to controls: 0 for no effect and ±100 for the full control effect; nearly all actives have a fitted effect of over 60% in size
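Recombinant Kinase-Glo luciferase, 10 uM ATP (linear range), luciferin; imidazole pH 7.2 / KCl / MgCl2 / Tween / BSA buffer; 8 min RT; luminescence.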
NPC1 promoter act = activators of NPC1 promoter; Huh7 NPC1 promoter luciferase reporter, 24 h; Potency, µM (titrated, usually from 9.22 µM), without a hit: at the top dose activation, usual class: activators; actives 2.4% (n = 320,000); AID 485313; also: % of control where 0% means no effect; nearly all actives have a fitted effect of over 60% in size
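Luminescence read-out of NPC1 promoter-driven luciferase in stably transfected Huh7 cells; compounds delivered in DMSO and left 24 h at 37C, 5% CO2, qHTS titration format.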
Starred values were filed as active, the others as inactive; ? = inconclusive; . = not tested or not shown; [ ] = another dose, or the depositor's remark. The list is not random: actives were taken first. Their share in the collection is about 7.3%. Calls follow the shape of the dose curve; as a rule, active = well fitted curve in the direction sought with a large enough effect; inconclusive = small, poorly fitted or top-dose-only effect, or another doubt; inactive = no such curve, though single readings can be large; an effect the other way counts as inactive or inconclusive. Potency is read from the fitted curve at half-maximal effect.

SMILES	SMN2 splice up	Rab9 promoter act	FLuc modulator	ELG1 genotoxic	Luc counter	NPC1 promoter act
CC(C)CCOc1ccc(Cn2c(=O)oc3ccccc32)cc1	-6%	.	-2%	.	.	.
O=C(NCc1ccccc1)c1ccc(-c2ccccc2F)o1	32µM*	?	13µM*	13µM*	2%	26%
CCOc1ccc(-c2cn3c(n2)sc2cc(C(=O)NCCc4ccc(OC)c(OC)c4)ccc23)cc1	-11%	.	?	.	.	.
CC(C)c1cnc2c(c1SCC(=O)c1ccc(Cl)cc1)c(=O)n(C)c(=O)n2C	.	.	-8%	.	.	.
CCOC(=O)c1ccc(NC(=O)CC2C(=O)N(c3ccc(F)cc3)C(=O)N2Cc2ccc3c(c2)OCO3)cc1 (configuration not stated)	-51%	.	-5%	.	.	.
Cn1c(-c2ccccc2)c(C=O)c2ccccc21	.	0%	?	10%	-3%	5%
O=C(N/N=C\c1cn(-c2ccccc2)nc1-c1ccccc1)c1ccc2c(c1)OCO2	19%	-1%	4.8µM*	0%	-9%	5%
NC(=O)c1ccccc1OCC(=O)Nc1ccc(Cl)c(Cl)c1	.	0.35µM*	0.67µM*	1.2µM*	.	0.35µM*
Cc1cc2nc(N3C(=O)CNC3=S)sc2cc1C	4µM*	0.45µM*	0.54µM*	18µM*	-6%	0.45µM*
CCOC(=O)c1c(C)[nH]c(C2=NNC(=Nc3ccccc3OC)SC2)c1C	11µM*	?	9.5µM*	-1%	-1%	2.5µM*
C/C(=N\OC(=O)c1cccc(C(F)(F)F)c1)c1sc(-c2ccccc2)nc1C	25µM*	4µM*	5%	3%	5%	3.5µM*
CC(C)(C)c1nnc(NC(=O)c2cccs2)s1	.	2.8µM*	11µM*	?	-20%	2.8µM*
O=C1c2ccccc2CN1CCSC(=S)N1CCSCC1	15%	3.2µM*	24µM*	14%	-6%	?
CN1C(=O)c2cccc3c(S(=O)(=O)Nc4ccccc4F)ccc1c23	.	0%	0%	5.8µM*	.	-8%
CCCOc1ccc(C2c3c(-c4ccccc4O)n[nH]c3C(=O)N2CCCOCC)cc1OCC (configuration not stated)	-14%	.	-10%	.	.	.
CSc1nc(/C=C2\C=Nc3ccccc32)c(O)n1C	?	15%	13µM*	13%	?	0%
O=C1C2C3C=CC(C3)C2C(=O)N1c1nc2ccccc2s1 (configuration not stated)	-16%	-5%	19µM*	0%	-3%	2%
CCCN1Cc2cccc(C(=O)Nc3ccc4c(c3)OCO4)c2C1=O	.	0%	?	9%	-1%	-2%
Cc1ccc(N2CCN(C(=O)N3CCOCC3)CC2)cc1C	.	0%	-1%	1%	3%	-1%
CC(=O)Oc1ccc(C(=O)NCCc2ccccc2)cc1	8.9µM*	0.5µM*	9.5µM*	15%	-16%	0.4µM*
COc1c(O)c(O)cc2c1oc1c3cc(C)ccc3oc(=O)c21	-9%	.	.	.	-2%	.
CCOC(=O)c1[nH]c(C)c(CCC(=O)NCc2ccc(N(C)C)cc2)c1C	.	.	2%	.	.	.
CCn1c(COc2ccc(OC)cc2)nc2ccccc21	1%	?	13µM*	17%	-8%	?
Cc1ccc2c(c1)C(c1ccncc1)=NNC(c1ccc(F)cc1)=N2	15%	14%	-15%	5%	-2%	6%
CC#CCN1c2ccccc2[C@]23C[C@@H](C(=O)OC)N(S(=O)(=O)c4ccc(C#N)cc4)C2=NC(C(=O)OC)=C(C(=O)OC)[C@H]13	9%[9.22 µM]	.	.	.	-1%[7.66 µM]	.
O=C(NC1CC1)c1ccc(Cn2c(SCc3cccc(F)c3)nc3cccnc32)cc1	.	.	-16%	.	.	.
CC(=O)Nc1ccc(-c2cn3cc(C)ccc3n2)cc1	4.5µM*	1µM*	1.9µM*	?	23%	3.2µM*
Nc1cc(C2CCCC2)nn1-c1ccccc1	20µM*	?	15µM*	?	13µM*	2.2µM*
Cc1c(C(=O)N(Cc2ccc(N(C)C)cc2)Cc2ccco2)oc2cc(Br)ccc12	19%	.	-2%	.	.	.
CCOC(=O)c1ccc(N2CCN(c3ccccc3F)CC2)c(NC(=O)Nc2ccc(Cl)c(Cl)c2)c1	.	.	0%	.	.	.

Compound activity from PubChem.
